Test [1] has as its system DLD1. The test can be described thus: cell viability (CellTiter-Glo) relative to plate median (fraction of plate median); higher = more viable cells. As to conditions: 10 µM, treatment time 24 h. The procedure, abridged: (§1)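 Kinase inhibitor library compounds were added at a final 10 µM for 24 h to colorectal cancer cells in 384-well plates, 24 h after seeding. The cells stably expressed lentiviral TCF/Wnt firefly luciferase reporters. Firefly luciferase and CellTiterGlo luminescence came from parallel plates, and each well was normalised to its plate median (webcellHTS2, additive, untransformed), averaged over two independent replicates.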
(In general: Cellular ATP, detected with luciferase, serves as a proxy for viable cell number.)

Test [2] concerns HCT116. Described as above. Particulars: 10 µM; treatment time 24 h; reporter: TCF4/Wnt. The procedure, abridged:
as §1

The test system of test [3] is SW480. Described as above. Particulars: 10 µM; treatment time 24 h; reporter: 7TFP. In short, it runs like this:
as §1

Test [4] has as its system DLD1. The test is described as follows: TCF/Wnt firefly luciferase reporter signal relative to plate median (fraction of plate median); higher = higher Wnt reporter signal. Particulars: 10 µM, treatment time 24 h. In short, it runs like this:
as §1
(A reporter such as luciferase makes a cellular process visible.)

The test system of test [5] is HCT116. The test is described as above. Particulars: 10 µM; treatment time 24 h; reporter: TCF4/Wnt. The procedure, abridged: as §1
Test [6] has as its system SW480. The description is as above. As to conditions: 10 µM; treatment time 24 h; reporter: 7TFP. The procedure, abridged:
as §1

The record followed here is the supplement of paper PMC6522484.

± gives the standard deviation of the averaged measurements.

As to `FC(F)c1nc2ccccc2n1-c1nc(N2CCOCC2)nc(N2CCOCC2)n1`, the cell viability in the test with DLD1 [1] (reporter: 7TFP) stood at 0.82 ± 0.08; with DLD1 [1] (reporter: TCF4/Wnt), 0.835 ± 0.016; with HCT116 [2], 0.829 ± 0.042; with SW480 [3] it was 1.065 ± 0.0071. Also, the “TCF/Wnt firefly luciferase reporter signal” value worked out at 0.673 ± 0.019 in the test on DLD1 [4] (reporter: 7TFP), 0.891 ± 0.11 in the test on DLD1 [4] (reporter: TCF4/Wnt), 1.01 ± 0.061 with HCT116 [5] and 1.03 ± 0.17 in the test on SW480 [6].

With `CNC(=O)c1ccccc1Sc1ccc2c(/C=C/c3ccccn3)n[nH]c2c1` [Axitinib], the cell viability was 0.9855 ± 0.0021 in the test with DLD1 [1] (reporter: 7TFP), 1 ± 0.052 in the test with DLD1 [1] (reporter: TCF4/Wnt), 0.965 ± 0.0028 in the test with HCT116 [2] and 0.906 ± 0.051 in the test with SW480 [3]. For the same compound, the “TCF/Wnt firefly luciferase reporter signal” value was 1.7 ± 0.057 with DLD1 [4] (reporter: 7TFP), 1.97 ± 0.33 with DLD1 [4] (reporter: TCF4/Wnt), 1.53 ± 0.89 in the test with HCT116 [5] and 1.36 ± 0.92 in the test with SW480 [6].

Turning to `Cc1c(NC(=O)OC[C@@H]2COCCN2)cn2ncnc(Nc3ccc4c(cnn4Cc4cccc(F)c4)c3)c12`, the cell viability stood at 1.04 in the test on DLD1 [1] (reporter: 7TFP), 0.97 ± 0.17 in the test with DLD1 [1] (reporter: TCF4/Wnt), 1.13 ± 0.22 with HCT116 [2] and 1.01 ± 0.092 in the test on SW480 [3]. For the same compound, the “TCF/Wnt firefly luciferase reporter signal” value with DLD1 [4] (reporter: 7TFP) was determined as 1.27 ± 0.099; with DLD1 [4] (reporter: TCF4/Wnt), 1.32 ± 0.2; in the test with HCT116 [5], 1.01 ± 0.036; in the test on SW480 [6] it was 1.3 ± 0.078.

In the case of `CNC(=O)Nc1ccc(-c2nc(N3CC4CCC(C3)O4)c3cnn(C4CCC5(CC4)OCCO5)c3n2)cc1`, the cell viability with DLD1 [1] (reporter: 7TFP) was found to be 0.902 ± 0.088; with DLD1 [1] (reporter: TCF4/Wnt), 0.998 ± 0.045; in the test on HCT116 [2] it was 0.805 ± 0.11; in the test with SW480 [3], 1.16 ± 0.028. For the same compound, the “TCF/Wnt firefly luciferase reporter signal” value is 0.356 ± 0.076 in the test on DLD1 [4] (reporter: 7TFP), 0.554 ± 0.12 with DLD1 [4] (reporter: TCF4/Wnt), 0.617 ± 0.14 in the test on HCT116 [5] and 0.876 ± 0.1 in the test with SW480 [6].

Turning to `COc1cc(Nc2ncc(F)c(Nc3ccc4c(n3)N(COP(=O)(O)O)C(=O)C(C)(C)O4)n2)cc(OC)c1OC`, the cell viability came out at 0.895 ± 0.046 with DLD1 [1] (reporter: 7TFP), 0.896 ± 0.073 in the test on DLD1 [1] (reporter: TCF4/Wnt), 0.8 ± 0.055 in the test with HCT116 [2] and 0.919 ± 0.028 in the test on SW480 [3]. In addition, the “TCF/Wnt firefly luciferase reporter signal” value was 0.86 ± 0.098 in the test with DLD1 [4] (reporter: 7TFP), 0.919 ± 0.089 in the test on DLD1 [4] (reporter: TCF4/Wnt), 2.02 ± 1.6 in the test with HCT116 [5] and 0.588 ± 0.28 with SW480 [6].

With `NC(=O)Nc1sc(-c2ccc(F)cc2)cc1C(N)=O`, the cell viability in the test with DLD1 [1] (reporter: 7TFP) stood at 0.951 ± 0.033; in the test on DLD1 [1] (reporter: TCF4/Wnt), 0.93 ± 0.075; in the test with HCT116 [2], 1.1 ± 0.085; in the test on SW480 [3] it was 1.1 ± 0.014. In addition, the “TCF/Wnt firefly luciferase reporter signal” value with DLD1 [4] (reporter: 7TFP) came out at 0.669 ± 0.03; with DLD1 [4] (reporter: TCF4/Wnt), 1.16 ± 0.18; in the test with HCT116 [5] it was 1.39 ± 0.2; in the test on SW480 [6], 1.38 ± 0.057.

Regarding `CC(=O)NCC(=O)N1[C@@H]2CC[C@H]1c1ccc(Nc3ncc(C(F)(F)F)c(NC4CCC4)n3)cc12`, the cell viability with DLD1 [1] (reporter: 7TFP) was determined as 0.907 ± 0.028; in the test on DLD1 [1] (reporter: TCF4/Wnt), 1.04 ± 0.08; in the test with HCT116 [2], 0.256 ± 0.13; with SW480 [3], 0.877 ± 0.071. The “TCF/Wnt firefly luciferase reporter signal” value amounted to 0.742 ± 0.09 with DLD1 [4] (reporter: 7TFP), 1.24 ± 0.092 with DLD1 [4] (reporter: TCF4/Wnt), 0.149 ± 0.0021 in the test on HCT116 [5] and 1.21 ± 0.11 in the test with SW480 [6].

`Cc1c(CN2CCN(C(=O)[C@H](C)O)CC2)sc2c(N3CCOCC3)nc(-c3cnc(N)nc3)nc12`: the cell viability was 0.999 ± 0.13 in the test on DLD1 [1] (reporter: 7TFP), 0.9185 ± 0.0064 in the test on DLD1 [1] (reporter: TCF4/Wnt), 0.679 ± 0.16 with HCT116 [2] and 1.1 ± 0.092 with SW480 [3]. For the same compound, the “TCF/Wnt firefly luciferase reporter signal” value in the test with DLD1 [4] (reporter: 7TFP) came to 0.287 ± 0.056; in the test with DLD1 [4] (reporter: TCF4/Wnt), 0.419 ± 0.11; in the test with HCT116 [5], 0.577 ± 0.21; in the test on SW480 [6], 0.764 ± 0.017.
